What all share (experiment): DAPPL (digital affinity profiling via proximity ligation, sequencing); 10 mM Tris-HCl pH 7.5, 50 mM NaCl, 1 mM DTT, 4% glycerol, room temperature, 30 min; GST-TFs on glutathione beads, 16-mer random dsDNA library, 0.1% formaldehyde crosslink after washing; high values mean tight binding
Conditions in all cases: protein: recombinant; tags: N-terminal GST; dsDNA, one strand shown

In one assay the target is T1, FLI1 (Homo sapiens, UniProt Q01543 1-452).
T1 sequence: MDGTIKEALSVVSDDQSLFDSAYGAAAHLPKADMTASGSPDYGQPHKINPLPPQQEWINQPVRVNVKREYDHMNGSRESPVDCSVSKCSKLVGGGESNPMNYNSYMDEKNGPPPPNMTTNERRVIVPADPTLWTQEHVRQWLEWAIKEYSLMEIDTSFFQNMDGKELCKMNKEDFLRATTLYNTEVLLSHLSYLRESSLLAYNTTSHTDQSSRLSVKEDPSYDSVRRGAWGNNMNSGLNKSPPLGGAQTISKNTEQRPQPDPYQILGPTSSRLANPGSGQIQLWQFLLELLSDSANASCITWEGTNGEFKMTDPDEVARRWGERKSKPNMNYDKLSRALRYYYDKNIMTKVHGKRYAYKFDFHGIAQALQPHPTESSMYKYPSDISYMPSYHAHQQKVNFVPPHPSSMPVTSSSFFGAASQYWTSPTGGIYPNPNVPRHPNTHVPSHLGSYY
In short, it runs like this: (§1)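 Each value of binding signal is a hexamer's read frequency for a factor divided by the same hexamer's frequency in the tag-only sample. Barcoded, bead-captured GST fusions of human transcription factors made in yeast were pooled with that sample and incubated with 200 nmole of a random double-stranded 16-mer DNA library in Tris/NaCl/DTT/glycerol buffer at room temperature for 30 min. Washing, 0.1% formaldehyde crosslinking, proximity ligation, PCR and Illumina NextSeq500 sequencing followed.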

For another assay, the target named is T2, ELK1 (Homo sapiens, UniProt P19419 1-428).
T2 sequence: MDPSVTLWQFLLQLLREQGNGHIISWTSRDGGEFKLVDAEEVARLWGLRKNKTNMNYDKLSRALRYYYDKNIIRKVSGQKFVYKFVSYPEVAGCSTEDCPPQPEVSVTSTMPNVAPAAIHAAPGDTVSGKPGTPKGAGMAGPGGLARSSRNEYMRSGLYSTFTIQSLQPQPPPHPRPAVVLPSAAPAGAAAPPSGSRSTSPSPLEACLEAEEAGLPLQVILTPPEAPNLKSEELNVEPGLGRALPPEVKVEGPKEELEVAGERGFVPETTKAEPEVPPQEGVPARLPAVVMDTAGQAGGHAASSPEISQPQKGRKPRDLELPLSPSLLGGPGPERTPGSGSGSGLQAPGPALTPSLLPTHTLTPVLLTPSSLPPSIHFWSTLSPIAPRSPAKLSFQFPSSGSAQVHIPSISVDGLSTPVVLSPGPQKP
In short, it runs like this: as §1

The target of the next assay is T3, GABPA (Homo sapiens, UniProt Q06546 1-454).
T3 sequence: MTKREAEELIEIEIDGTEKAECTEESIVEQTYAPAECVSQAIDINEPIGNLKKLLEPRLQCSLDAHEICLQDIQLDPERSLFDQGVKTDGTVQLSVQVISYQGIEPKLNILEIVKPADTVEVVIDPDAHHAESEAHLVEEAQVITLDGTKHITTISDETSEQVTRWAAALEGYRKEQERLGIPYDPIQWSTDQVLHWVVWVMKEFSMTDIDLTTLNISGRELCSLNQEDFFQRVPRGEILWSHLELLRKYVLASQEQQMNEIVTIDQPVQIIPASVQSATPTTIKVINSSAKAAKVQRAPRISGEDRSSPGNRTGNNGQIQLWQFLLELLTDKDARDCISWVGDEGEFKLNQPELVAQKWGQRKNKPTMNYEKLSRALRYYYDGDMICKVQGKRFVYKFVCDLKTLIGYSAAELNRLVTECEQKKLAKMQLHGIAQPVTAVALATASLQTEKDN
In outline: as §1

A further assay addresses T4, ERG (Homo sapiens, UniProt P11308 1-479).
T4 sequence: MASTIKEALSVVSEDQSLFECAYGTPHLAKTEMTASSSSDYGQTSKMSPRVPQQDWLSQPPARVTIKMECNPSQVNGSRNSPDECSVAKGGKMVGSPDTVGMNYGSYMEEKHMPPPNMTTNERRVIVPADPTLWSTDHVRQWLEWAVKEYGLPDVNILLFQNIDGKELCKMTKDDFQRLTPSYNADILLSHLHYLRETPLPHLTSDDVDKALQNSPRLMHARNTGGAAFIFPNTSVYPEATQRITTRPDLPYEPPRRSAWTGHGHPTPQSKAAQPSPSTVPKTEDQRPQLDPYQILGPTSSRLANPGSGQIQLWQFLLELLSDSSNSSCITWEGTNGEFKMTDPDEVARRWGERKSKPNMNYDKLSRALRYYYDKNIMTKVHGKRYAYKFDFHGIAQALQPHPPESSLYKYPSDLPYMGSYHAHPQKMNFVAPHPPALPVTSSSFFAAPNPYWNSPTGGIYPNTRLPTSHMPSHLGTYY
In outline: as §1

A further assay deals with ELF1 (Homo sapiens, UniProt P32519 1-619). In short, it runs like this: as §1
For a further assay, the target named is T5, EHF (Homo sapiens, UniProt Q9NZC4 1-300).
T5 sequence: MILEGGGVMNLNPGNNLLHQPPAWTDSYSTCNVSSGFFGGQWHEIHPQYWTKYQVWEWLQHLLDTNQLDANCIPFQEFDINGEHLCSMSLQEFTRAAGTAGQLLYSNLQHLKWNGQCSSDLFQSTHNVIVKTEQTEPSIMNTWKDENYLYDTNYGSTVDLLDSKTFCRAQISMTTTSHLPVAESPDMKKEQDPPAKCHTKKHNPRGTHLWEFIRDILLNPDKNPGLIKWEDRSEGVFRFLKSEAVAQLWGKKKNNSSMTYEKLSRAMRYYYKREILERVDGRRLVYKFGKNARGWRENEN
In short, it runs like this:
as §1

In a further assay the target is SPI1 (Homo sapiens, UniProt P17947 1-270). In outline:
as §1

In another assay the target is SPIB (Homo sapiens, UniProt Q01892 1-262). In outline: as §1
A further assay addresses T6, ELK3 (Homo sapiens, UniProt P41970 1-407).
T6 sequence: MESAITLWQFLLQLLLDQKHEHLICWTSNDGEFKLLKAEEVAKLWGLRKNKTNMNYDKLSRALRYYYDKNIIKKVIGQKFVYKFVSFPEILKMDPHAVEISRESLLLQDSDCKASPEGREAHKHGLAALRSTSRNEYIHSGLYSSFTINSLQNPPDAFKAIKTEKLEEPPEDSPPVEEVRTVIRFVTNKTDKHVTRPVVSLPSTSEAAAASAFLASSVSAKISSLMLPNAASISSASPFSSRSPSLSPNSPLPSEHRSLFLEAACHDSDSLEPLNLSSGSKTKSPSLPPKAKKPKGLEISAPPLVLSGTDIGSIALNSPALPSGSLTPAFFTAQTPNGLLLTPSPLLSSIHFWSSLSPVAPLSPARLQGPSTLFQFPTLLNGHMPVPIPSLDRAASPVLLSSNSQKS
In short, it runs like this:
as §1

The target of another assay is T7, FEV (Homo sapiens, UniProt Q99581 1-238).
T7 sequence: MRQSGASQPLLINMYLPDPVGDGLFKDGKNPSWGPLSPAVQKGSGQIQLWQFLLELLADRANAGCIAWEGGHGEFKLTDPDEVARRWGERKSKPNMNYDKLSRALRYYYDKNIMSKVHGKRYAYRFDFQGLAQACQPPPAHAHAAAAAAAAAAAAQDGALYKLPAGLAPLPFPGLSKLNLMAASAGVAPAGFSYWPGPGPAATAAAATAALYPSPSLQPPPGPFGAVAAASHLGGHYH
In short, it runs like this:
as §1

In another assay the target is ETV5 (Homo sapiens, UniProt P41161 1-510). In outline:
as §1

The target in a further assay is T8, SPIC (Homo sapiens, UniProt Q8N5J4 1-248).
T8 sequence: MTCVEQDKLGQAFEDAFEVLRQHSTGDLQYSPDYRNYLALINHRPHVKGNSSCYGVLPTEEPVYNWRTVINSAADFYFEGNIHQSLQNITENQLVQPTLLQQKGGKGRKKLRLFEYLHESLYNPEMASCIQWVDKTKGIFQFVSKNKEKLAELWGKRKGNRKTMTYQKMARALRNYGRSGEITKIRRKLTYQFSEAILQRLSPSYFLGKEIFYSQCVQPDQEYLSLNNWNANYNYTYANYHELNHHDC
In outline: as §1

For another assay, the target named is ELF4 (Homo sapiens, UniProt Q99607 1-663). In outline: as §1
The target of another assay is T9, ELK4 (Homo sapiens, UniProt P28324-2 1-405).
T9 sequence: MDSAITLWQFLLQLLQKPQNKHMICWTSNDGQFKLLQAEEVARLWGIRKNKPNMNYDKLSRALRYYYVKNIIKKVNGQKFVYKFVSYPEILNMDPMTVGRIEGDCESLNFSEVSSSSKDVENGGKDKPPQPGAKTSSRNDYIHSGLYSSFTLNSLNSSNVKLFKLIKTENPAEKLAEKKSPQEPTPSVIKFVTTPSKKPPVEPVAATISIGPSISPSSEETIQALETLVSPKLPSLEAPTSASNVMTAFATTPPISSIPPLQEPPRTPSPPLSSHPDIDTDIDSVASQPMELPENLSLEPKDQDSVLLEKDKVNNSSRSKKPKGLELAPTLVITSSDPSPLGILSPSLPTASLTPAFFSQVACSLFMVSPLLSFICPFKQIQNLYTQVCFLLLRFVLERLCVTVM
In short, it runs like this:
as §1

The target of another assay is T10, ETV2 (Homo sapiens, UniProt O00321 1-342).
T10 sequence: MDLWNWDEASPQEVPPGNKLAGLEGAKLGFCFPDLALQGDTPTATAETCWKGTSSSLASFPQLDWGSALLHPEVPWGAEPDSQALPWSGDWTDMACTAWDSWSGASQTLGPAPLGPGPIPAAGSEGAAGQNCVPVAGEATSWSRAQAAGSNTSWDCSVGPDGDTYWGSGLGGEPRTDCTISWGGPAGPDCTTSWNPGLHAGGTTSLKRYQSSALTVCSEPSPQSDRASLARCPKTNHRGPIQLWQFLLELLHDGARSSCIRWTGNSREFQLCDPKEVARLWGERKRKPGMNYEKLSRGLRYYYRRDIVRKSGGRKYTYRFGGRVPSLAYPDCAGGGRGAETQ
In outline:
as §1

Another assay has as its target T11, ELF3 (Homo sapiens, UniProt P78545 1-371).
T11 sequence: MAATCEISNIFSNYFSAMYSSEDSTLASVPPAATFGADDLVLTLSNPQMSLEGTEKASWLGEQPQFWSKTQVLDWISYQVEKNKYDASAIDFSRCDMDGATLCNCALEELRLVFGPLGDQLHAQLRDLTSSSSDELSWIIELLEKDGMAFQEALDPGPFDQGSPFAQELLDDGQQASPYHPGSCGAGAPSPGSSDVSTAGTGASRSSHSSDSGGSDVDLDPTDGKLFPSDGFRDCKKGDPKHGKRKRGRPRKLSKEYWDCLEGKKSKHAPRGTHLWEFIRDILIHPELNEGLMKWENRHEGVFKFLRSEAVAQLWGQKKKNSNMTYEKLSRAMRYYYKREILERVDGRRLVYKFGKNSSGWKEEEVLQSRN
In outline: as §1

The target of the next assay is ETV1 (Homo sapiens, UniProt P50549 1-477). In outline: as §1
A further assay addresses CRX (Homo sapiens, UniProt O43186 1-299). In outline:
as §1

Chain of ETV5 (P41161 whole entry): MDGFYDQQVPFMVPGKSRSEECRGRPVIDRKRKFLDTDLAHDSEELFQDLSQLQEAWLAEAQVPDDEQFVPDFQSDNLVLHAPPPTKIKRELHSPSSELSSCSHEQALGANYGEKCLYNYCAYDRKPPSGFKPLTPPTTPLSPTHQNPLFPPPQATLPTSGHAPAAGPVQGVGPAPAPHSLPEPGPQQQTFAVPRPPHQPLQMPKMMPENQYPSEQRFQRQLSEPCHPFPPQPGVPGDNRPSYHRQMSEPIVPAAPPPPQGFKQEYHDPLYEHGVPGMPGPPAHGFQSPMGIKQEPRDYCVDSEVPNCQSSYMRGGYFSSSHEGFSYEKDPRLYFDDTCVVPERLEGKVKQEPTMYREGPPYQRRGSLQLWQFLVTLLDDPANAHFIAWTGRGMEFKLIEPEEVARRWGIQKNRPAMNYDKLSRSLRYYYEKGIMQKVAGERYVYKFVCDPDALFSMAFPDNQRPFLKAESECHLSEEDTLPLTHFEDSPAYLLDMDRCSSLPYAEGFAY
Chain of ELF4 (Q99607 whole entry): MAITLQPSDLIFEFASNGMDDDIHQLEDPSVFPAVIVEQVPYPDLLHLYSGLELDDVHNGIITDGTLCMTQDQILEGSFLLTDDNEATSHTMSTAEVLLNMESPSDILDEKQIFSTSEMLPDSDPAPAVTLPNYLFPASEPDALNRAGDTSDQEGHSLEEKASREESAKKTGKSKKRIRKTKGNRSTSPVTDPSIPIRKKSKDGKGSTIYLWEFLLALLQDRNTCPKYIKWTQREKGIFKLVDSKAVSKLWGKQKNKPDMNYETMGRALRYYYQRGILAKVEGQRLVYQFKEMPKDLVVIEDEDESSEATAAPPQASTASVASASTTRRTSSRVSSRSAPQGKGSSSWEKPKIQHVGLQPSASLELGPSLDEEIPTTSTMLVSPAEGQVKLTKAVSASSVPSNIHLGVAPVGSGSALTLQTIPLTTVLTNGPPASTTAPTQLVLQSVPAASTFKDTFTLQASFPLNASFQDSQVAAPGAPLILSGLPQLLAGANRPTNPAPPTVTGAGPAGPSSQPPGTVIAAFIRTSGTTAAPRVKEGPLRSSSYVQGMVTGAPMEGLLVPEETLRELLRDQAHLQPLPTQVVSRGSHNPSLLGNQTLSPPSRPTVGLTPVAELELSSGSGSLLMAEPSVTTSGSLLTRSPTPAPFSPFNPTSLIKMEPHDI
Chain of SPIB (Q01892 whole entry): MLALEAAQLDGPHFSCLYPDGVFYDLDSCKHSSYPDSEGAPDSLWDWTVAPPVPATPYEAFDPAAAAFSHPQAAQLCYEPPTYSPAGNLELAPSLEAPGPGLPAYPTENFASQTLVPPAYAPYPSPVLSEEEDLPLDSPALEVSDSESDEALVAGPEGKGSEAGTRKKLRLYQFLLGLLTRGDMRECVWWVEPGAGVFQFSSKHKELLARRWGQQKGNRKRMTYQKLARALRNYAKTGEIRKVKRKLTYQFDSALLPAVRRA
Chain of ELF1 (P32519 whole entry): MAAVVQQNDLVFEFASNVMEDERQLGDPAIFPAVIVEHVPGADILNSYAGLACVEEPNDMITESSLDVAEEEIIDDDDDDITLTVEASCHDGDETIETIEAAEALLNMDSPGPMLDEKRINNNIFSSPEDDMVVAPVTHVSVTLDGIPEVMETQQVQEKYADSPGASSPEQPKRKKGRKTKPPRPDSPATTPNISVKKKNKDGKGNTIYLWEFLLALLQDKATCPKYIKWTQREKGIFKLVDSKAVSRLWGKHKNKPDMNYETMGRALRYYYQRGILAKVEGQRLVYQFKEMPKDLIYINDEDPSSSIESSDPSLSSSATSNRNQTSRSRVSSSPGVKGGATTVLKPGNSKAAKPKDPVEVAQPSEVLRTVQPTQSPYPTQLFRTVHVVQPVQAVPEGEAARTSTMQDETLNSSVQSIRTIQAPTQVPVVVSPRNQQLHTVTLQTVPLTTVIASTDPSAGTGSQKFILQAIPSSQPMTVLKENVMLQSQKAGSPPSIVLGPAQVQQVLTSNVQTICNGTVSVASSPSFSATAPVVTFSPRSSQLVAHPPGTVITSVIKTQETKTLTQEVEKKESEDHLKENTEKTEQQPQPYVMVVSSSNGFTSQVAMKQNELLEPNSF
Chain of CRX (O43186 whole entry): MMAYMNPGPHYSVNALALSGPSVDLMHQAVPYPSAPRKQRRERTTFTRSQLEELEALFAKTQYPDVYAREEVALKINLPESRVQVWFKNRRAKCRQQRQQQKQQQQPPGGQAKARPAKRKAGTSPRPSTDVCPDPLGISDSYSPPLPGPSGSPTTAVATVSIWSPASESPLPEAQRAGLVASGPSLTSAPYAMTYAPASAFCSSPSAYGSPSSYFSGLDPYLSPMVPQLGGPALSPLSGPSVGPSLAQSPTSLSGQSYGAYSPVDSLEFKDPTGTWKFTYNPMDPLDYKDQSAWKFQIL
Chain of ETV1 (P50549 whole entry): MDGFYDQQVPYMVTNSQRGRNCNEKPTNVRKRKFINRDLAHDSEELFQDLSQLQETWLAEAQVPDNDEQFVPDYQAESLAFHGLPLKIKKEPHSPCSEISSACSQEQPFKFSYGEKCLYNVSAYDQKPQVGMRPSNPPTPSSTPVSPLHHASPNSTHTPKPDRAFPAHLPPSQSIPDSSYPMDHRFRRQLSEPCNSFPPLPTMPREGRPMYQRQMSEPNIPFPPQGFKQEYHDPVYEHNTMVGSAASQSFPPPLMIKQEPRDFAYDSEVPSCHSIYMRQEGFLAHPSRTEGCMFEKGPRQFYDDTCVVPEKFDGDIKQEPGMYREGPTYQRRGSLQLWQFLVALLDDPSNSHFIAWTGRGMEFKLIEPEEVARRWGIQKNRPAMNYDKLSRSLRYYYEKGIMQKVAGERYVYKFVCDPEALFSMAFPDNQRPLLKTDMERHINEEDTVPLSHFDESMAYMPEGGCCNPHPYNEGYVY

Consider CACCCG, for which the binding signal with FLI1 is 1.14 fold enrichment (6-mer frequency, TF over GST control); in the assay with ELK1, 1.24 fold enrichment (6-mer frequency, TF over GST control); in the assay with GABPA, 1.18 fold enrichment (6-mer frequency, TF over GST control); with ERG it was 1.21 fold enrichment (6-mer frequency, TF over GST control); in the assay with ELF1, 1.2 fold enrichment (6-mer frequency, TF over GST control); in the assay with EHF, 1.2 fold enrichment (6-mer frequency, TF over GST control). Further, the binding signal with SPI1 was 1.12 fold enrichment (6-mer frequency, TF over GST control); with SPIB it was 1.28 fold enrichment (6-mer frequency, TF over GST control); with ELK3 it was 1.17 fold enrichment (6-mer frequency, TF over GST control); with FEV it was 1.16 fold enrichment (6-mer frequency, TF over GST control); with ETV5, 1.21 fold enrichment (6-mer frequency, TF over GST control); with SPIC it was 1.17 fold enrichment (6-mer frequency, TF over GST control). For the same sequence, the binding signal was 1.18 fold enrichment (6-mer frequency, TF over GST control) with ELF4; 1.29 fold enrichment (6-mer frequency, TF over GST control) in the assay with ELK4; 1.2 fold enrichment (6-mer frequency, TF over GST control) in the assay with ETV2; 1.16 fold enrichment (6-mer frequency, TF over GST control) with ELF3; 1.14 fold enrichment (6-mer frequency, TF over GST control) with ETV1.
CGTTAT: the binding signal with FLI1 was 1.14 fold enrichment (6-mer frequency, TF over GST control); with ELK1 it was 1.11 fold enrichment (6-mer frequency, TF over GST control); with GABPA, 1.11 fold enrichment (6-mer frequency, TF over GST control); with ERG, 1.1 fold enrichment (6-mer frequency, TF over GST control); with ELF1, 1.17 fold enrichment (6-mer frequency, TF over GST control); in the assay with EHF, 1.07 fold enrichment (6-mer frequency, TF over GST control). The binding signal with SPI1 was 1.11 fold enrichment (6-mer frequency, TF over GST control); with SPIB it was 1.16 fold enrichment (6-mer frequency, TF over GST control); with ELK3, 1.26 fold enrichment (6-mer frequency, TF over GST control); with FEV it was 1.03 fold enrichment (6-mer frequency, TF over GST control); in the assay with ETV5 it was 1.15 fold enrichment (6-mer frequency, TF over GST control); with SPIC, 1.23 fold enrichment (6-mer frequency, TF over GST control). Further, the binding signal with ELF4 is 1.16 fold enrichment (6-mer frequency, TF over GST control); in the assay with ELK4, 1.15 fold enrichment (6-mer frequency, TF over GST control); in the assay with ETV2, 1.21 fold enrichment (6-mer frequency, TF over GST control); in the assay with ELF3 it was 1.04 fold enrichment (6-mer frequency, TF over GST control); in the assay with CRX it was 1.05 fold enrichment (6-mer frequency, TF over GST control).

The values above are taken from paper PMC7862700, “An all-to-all approach to the identification of sequence-specific readers for epigenetic DNA modifications on cytosine”.
